SMILES strings stand for the structures.

This assay concerns Vero E6 infected with SARS-CoV-2. As to the kind of experiment: SARS-CoV-2 infection rate relative to infected DMSO; higher = more infection, active = 60 or less. The note with it: 24 h.
For `C=C1C(=O)O[C@@H]2C[C@@]3(C)CCC[C@H](C)C3=C[C@H]12` [alantolactone] (10 µM), the SARS-CoV-2 infection rate is 32% (active).

With `Nc1ccncc1` [dalfampridine] (10 µM), the SARS-CoV-2 infection rate is 103% (inactive).

In the case of `COC(=O)[C@H](CC(C)C)NC(=O)c1ccc(NC[C@@H](N)CS)cc1-c1cccc2ccccc12` (10 µM), the SARS-CoV-2 infection rate is 115% (inactive).

Regarding `Cc1ccc2c(=O)c3cccc(CC(=O)O)c3oc2c1C` (10 µM), the SARS-CoV-2 infection rate is 114% (inactive).

`Oc1c(Cl)cc(Cl)c(Cl)c1Cc1c(O)c(Cl)cc(Cl)c1Cl` [hexachlorophene] (10 µM): the SARS-CoV-2 infection rate was 83.5% (inactive).

For the molecule `COc1ccc(S(=O)(=O)N2c3ccc(Cl)cc3[C@](O)(c3ccccc3Cl)[C@@H]2C(=O)N2CCC[C@H]2C(N)=O)cc1OC` [relcovaptan] (10 µM), the SARS-CoV-2 infection rate was 106% (inactive).

On to `NS(=O)(=O)OC[C@@H]1C[C@@H](n2ccc3c(N[C@H]4CCc5ccccc54)ncnc32)C[C@@H]1O` [pevonedistat] (0.833333 µM), for which the SARS-CoV-2 infection rate was 110% (inactive).

Take `O[C@H]([C@H](O)[C@@H]1CO1)[C@H]1CO1` [dianhydrogalactitol] (10 µM): the SARS-CoV-2 infection rate is 114% (inactive).

In the case of `O=C(O)CN1C(=O)c2cccc3cccc(c23)C1=O` [alrestatin] (10 µM), the SARS-CoV-2 infection rate was 106% (inactive).

In the case of `Cc1cc(/C=C2\SC(=O)N(c3ccccc3)C2=O)c(C)n1-c1cccnc1` (10 µM), the SARS-CoV-2 infection rate is 102% (inactive).

Turning to `Nc1nc(O)c2[nH]nnc2n1` [azaguanine-8] (0.833333 µM), the SARS-CoV-2 infection rate was 51.5% (active).

Regarding `O=S(=O)(NCC1CC1)c1ccc(Nc2nccc(N3CCCc4cc(O)ccc43)n2)cc1` [pyrintegrin] (0.833333 µM), the SARS-CoV-2 infection rate was 60.5% (inactive).

Take `C[C@@H]1CCCN1CCc1cc2cc(-c3ccc(C#N)cc3)ccc2o1` (10 µM): the SARS-CoV-2 infection rate is 80.5% (inactive).

With `CC1(C)CCC(C)(C)c2c1cc(C(=O)Nc1cc(F)c(C(=O)O)c(F)c1)c(O)c2Cl` (10 µM), the SARS-CoV-2 infection rate is 110% (inactive).

For `Cc1c(C)c2c(c(C)c1O)CC[C@@](C)(CCC[C@H](C)CCC[C@H](C)CCCC(C)C)O2` [vitamin-E] (10 µM), the SARS-CoV-2 infection rate is 117% (inactive).

In the case of `FC(F)(F)c1ccc(CNc2ccc(Cc3c[nH]c4ncc(Cl)cc34)cn2)cn1` [pexidartinib] (10 µM), the SARS-CoV-2 infection rate is 77.5% (inactive).

For the molecule `CC(=O)N1CCN(CCOc2ccc(C3CCN(C4=Nn5c(nnc5C(F)(F)F)CC4)CC3)cc2)CC1` (0.833333 µM), the SARS-CoV-2 infection rate is 98.5% (inactive).

Take `O=C(NC[C@H](O)CO)c1ccncc1Nc1ccc(I)cc1F` (0.833333 µM): the SARS-CoV-2 infection rate is 114% (inactive).

As to `Cc1cc(C)nc(NS(=O)(=O)c2ccc(NC(=S)NC(=O)COc3ccc(Br)cc3Cl)cc2)n1` (10 µM), the SARS-CoV-2 infection rate is 108% (inactive).

With `O=C(OCCN1CCOCC1)c1cccnc1Nc1cccc(C(F)(F)F)c1` [morniflumate] (10 µM), the SARS-CoV-2 infection rate is 108% (inactive).

Turning to `Cc1onc(O)c1C[C@@H](N)C(=O)O` (racemic) (10 µM), the SARS-CoV-2 infection rate was 104% (inactive).

On to `COc1cccc2c1C(=O)c1c(O)c3c(c(O)c1C2=O)C[C@@](O)(/C(CO)=N/NC(=O)CCCCCN1C(=O)C=CC1=O)C[C@@H]3O[C@H]1C[C@H](N)[C@H](O)[C@H](C)O1` [aldoxorubicin] (0.833333 µM), for which the SARS-CoV-2 infection rate is 109% (inactive).

On to `CCC(C)(C)C(=O)O[C@H]1C[C@@H](C)C=C2C=C[C@H](C)[C@H](CC[C@@H]3C[C@@H](O)CC(=O)O3)[C@H]21` [simvastatin] (0.833333 µM), for which the SARS-CoV-2 infection rate was 26.5% (active).

As for `S=C=Nc1ccc(N=C=S)cc1` [bitoscanate] (10 µM), the SARS-CoV-2 infection rate was 106% (inactive).

In the case of `O=C1S/C(=C\c2ccc(OCc3cccc(B(O)O)c3)cc2)C(=O)N1Cc1ccc(F)cc1` (10 µM), the SARS-CoV-2 infection rate was 104% (inactive).

Consider `OB1OCc2cc(F)ccc21` [tavaborole] (10 µM), for which the SARS-CoV-2 infection rate is 108% (inactive).

Consider `O=C1Cc2cc(CCN3CCN(c4nsc5ccccc45)CC3)c(Cl)cc2N1` [ziprasidone] (10 µM), for which the SARS-CoV-2 infection rate is 100% (inactive).

For the molecule `CN/C(=N\CCSCc1nc[nH]c1C)NC#N` [cimetidine] (10 µM), the SARS-CoV-2 infection rate was 97.5% (inactive).

Take `C[C@H](Oc1cc(-c2cnn(C3CCNCC3)c2)cnc1N)c1c(Cl)ccc(F)c1Cl` [crizotinib-(S)] (0.833333 µM): the SARS-CoV-2 infection rate was 99% (inactive).

For `COCCc1ccc(OCC(O)CNC(C)C)cc1` (stereo not given) [metoprolol] (10 µM), the SARS-CoV-2 infection rate was 101% (inactive).

(Values after the supplement of paper PMC13380429.)
